Pol kappa inh: inhibitors of human DNA polymerase kappa | Q9UBT6 | Potency, µM (titrated, usually from 107 µM), without a hit: top-dose activity, negative = inhibition, hits mostly inhibitors | purified Pol kappa, fluorescent DNA synthesis assay, 10 min | 400,000 tested, 0.53% active; note: % is set by controls: 0 for no effect and ±100 for the full control effect
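Pol kappa 10 nM + cpd, 15 min RT; start w/ substrate 50 nM final; fluorescence kinetic read, 0 and 10 min. Neg ctrl: buffer, no enzyme.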
Pol iota inh: blocks human DNA polymerase iota activity. Pol iota fluorescent replication assay, 10 min. Potency, µM (series often up to 115 µM), for inactives: at the highest dose activity, negative = inhibition, actives largely listed as inhibitors. 390,000 tested, 1% active. AID 588590
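Fluorescent replication assay read twice, at 0 min and 10 min after adding 50 nM (final) substrate. Enzyme (10 nM) and compounds were first incubated 15 min at room temperature; enzyme-free buffer wells were negative controls.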
POLB inh: blocks human DNA polymerase beta activity; 340,000 tested, 1.3% active; Pol beta primer extension/strand displacement, fluorescence kinetic; P06746; Potency, µM (highest dose often 114 µM), for the others: top-dose activity change, negative = inhibition, usual class: inhibitors; note: % is set by controls: 0 for no effect and ±100 for the full control effect
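Preincubation: enzyme (10 nM) with compound, 15 min, RT. Reaction: substrate added to 50 nM final. Reads: 0 and 10 min. Analysis: normalized, Hill fit.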
GLS inh: glutaminase GLS (human) inhibition | AID 624170 | O94925 | GLS enzymatic activity, qHTS titration | Potency, µM (titrated, usually from 45.5 µM), for inactives: at the top dose activity change, negative = inhibition, actives largely listed as inhibitors | 410,000 tested, 0.21% active; note: % is set by controls: 0 for no effect and ±100 for the full control effect
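Coupled fluorescence readout: glutamate oxidase/HRP/Amplex Red detect glutamate formed by hKGA from L-glutamine (1 mM solution added). Buffer 45 mM KH2PO4 pH 8.2, 0.02% Tween-20; reads at t0 and 30 min RT.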
Pol eta inh: inhibitors of human DNA polymerase eta; Q9Y253; recombinant Pol eta, fluorescent DNA replication assay; Potency, µM (series often up to 114 µM), for inactives: at the top dose activity change, negative = inhibition, actives largely listed as inhibitors; 390,000 tested, 1.2% active; AID 588591; note: % is set by controls: 0 for no effect and ±100 for the full control effect
Target sequence (Q9Y253 whole entry, looked up): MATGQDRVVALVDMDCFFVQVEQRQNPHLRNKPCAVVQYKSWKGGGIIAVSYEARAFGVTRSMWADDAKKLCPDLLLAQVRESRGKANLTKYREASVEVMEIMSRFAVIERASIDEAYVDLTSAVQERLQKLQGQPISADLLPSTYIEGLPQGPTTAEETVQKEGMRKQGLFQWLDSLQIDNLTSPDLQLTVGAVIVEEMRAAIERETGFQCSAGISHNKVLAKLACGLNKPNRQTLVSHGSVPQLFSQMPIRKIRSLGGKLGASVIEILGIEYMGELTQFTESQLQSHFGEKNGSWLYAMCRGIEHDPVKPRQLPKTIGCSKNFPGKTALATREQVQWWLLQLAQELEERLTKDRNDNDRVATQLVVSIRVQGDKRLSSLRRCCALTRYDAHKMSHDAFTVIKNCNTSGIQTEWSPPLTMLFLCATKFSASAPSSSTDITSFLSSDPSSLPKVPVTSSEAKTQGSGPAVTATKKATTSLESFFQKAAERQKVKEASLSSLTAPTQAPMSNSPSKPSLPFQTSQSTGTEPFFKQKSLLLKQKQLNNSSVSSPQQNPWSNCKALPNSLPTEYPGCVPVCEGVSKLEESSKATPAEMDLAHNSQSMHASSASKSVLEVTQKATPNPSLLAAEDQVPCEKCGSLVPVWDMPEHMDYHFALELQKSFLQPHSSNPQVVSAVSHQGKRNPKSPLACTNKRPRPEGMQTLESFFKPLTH
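Pol eta at 10 nM preincubated with compounds 15 min at room temperature; reaction started with fluorescent substrate (50 nM final) and read kinetically at 0 and 10 min.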
APEX1 inh: inhibitors of human APE1 endonuclease; P27695; recombinant APE1, TAMRA/BHQ-2 abasic DNA cleavage fluorescence; Potency, µM (highest dose often 65.8 µM), for inactives: at the top dose activity change, negative = inhibition, most hits filed as inhibitors; 350,000 tested, 0.35% active; AID 2517;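 note: plate controls were vehicle for no effect and reference inhibitor for full effect; nearly all actives have a fitted effect of over 55% in size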
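APE1 at 0.75 nM preincubated 15 min at room temperature with compound. Reaction then started with 50 nM double-stranded THF-abasic substrate labelled with TAMRA/BHQ-2, and 525/598 nm fluorescence read kinetically. Activity taken as third-minus-first read difference, normalized to DMSO and NSC13755 controls.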
* hit, by the source's call. Compounds with a hit are over-represented: about 2.4% of the library has one in this group of screens. Calls come from the whole dose curve; as a rule, active = well fitted curve in the direction sought with a large enough effect; inconclusive = small, poorly fitted or top-dose-only effect, or another doubt; inactive = no such curve, though single readings can be large; an effect the other way counts as inactive or inconclusive. Potency is the fitted concentration of half-maximal effect.

CCn1nc(C(=O)NNC(=O)COc2ccc(OC)cc2)c2ccccc2c1=O was read as Pol kappa inh -3%, Pol iota inh 21%, POLB inh 84%, GLS inh 28%, Pol eta inh -19% and APEX1 inh -5%.
`COC(=O)C1=C(C)N(CCCC(=O)O)C(=O)NC1c1ccc(C#N)cc1` (stereo unspecified) gave Pol kappa inh -14%, Pol iota inh 14µM*, GLS inh 2% and Pol eta inh 5%.
`Cc1nc2ccn(Cc3ccco3)c(=O)c2cc1C(=O)NCc1ccccc1F` gave Pol kappa inh 0%, Pol iota inh 3%, POLB inh 91%, GLS inh 7% and Pol eta inh 6%.
CCOc1ccccc1N1C(=O)CC(Sc2ncccc2C(=O)O)C1=O (stereo unspecified) was read as Pol kappa inh 7%, Pol iota inh 17%, POLB inh -13%, GLS inh 18µM*, Pol eta inh 4% and APEX1 inh 11%.
Cc1oc2ncn(C)c(=O)c2c1C(=O)NC(C)c1ccccc1 (stereo unspecified) was read as Pol kappa inh -17%, Pol iota inh 18%, POLB inh -21%, GLS inh 11µM* and Pol eta inh -5%.
For CC(C)(C)c1ccc(CC(=O)N2CCC2(C)C(=O)NCc2cccs2)cc1 (stereo unspecified) the results were GLS inh -22%.
`O=C(NCCOc1ccccc1)C(=O)NCC1CCCO1` (stereo unspecified) gave Pol kappa inh -4%, Pol iota inh 25%, POLB inh 25%, GLS inh -8%, Pol eta inh -3% and APEX1 inh 7%.
For Clc1ccc(-c2nnc3sc(Cc4cccs4)nn23)c(Cl)c1 the results were Pol kappa inh -13%, Pol iota inh 12%, POLB inh inconclusive, GLS inh 2%, Pol eta inh -17% and APEX1 inh 0%.
For CCOc1cc(/C=N/Nc2nnc(C)n2N)ccc1O the results were Pol kappa inh -18%, Pol iota inh 8.9µM*, POLB inh -24%, GLS inh -4%, Pol eta inh -5% and APEX1 inh 77%.
For O=C(CSc1nc2ccccc2c(=O)n1Cc1ccccc1)Nc1ccc(Br)cc1C(=O)O the results were Pol kappa inh -17%, Pol iota inh inconclusive, POLB inh inconclusive, GLS inh 1%, Pol eta inh 89µM* and APEX1 inh 13%.
COc1ccc(/C=N/NC(=O)C(O)(c2ccccc2)c2ccccc2)cc1OC was read as Pol kappa inh -13%, Pol iota inh 0%, POLB inh 14µM*, GLS inh 6%, Pol eta inh -23% and APEX1 inh 11%.
For CC(=O)c1cccc(NC(=O)/C(=C/c2ccco2)NC(=O)c2ccco2)c1 the results were Pol kappa inh -3%, Pol iota inh 13%, POLB inh 6%, GLS inh 6%, Pol eta inh -19% and APEX1 inh 17%.
Cc1ccc(-c2ccc(C(=O)Nc3ccccc3)o2)c2ccccc12 was read as Pol kappa inh -4%, Pol iota inh -3%, POLB inh 14%, GLS inh -13%, Pol eta inh -17% and APEX1 inh 3%.
Screening CC1(C)S[C@@H]2[C@H](NC(=O)C(C(=O)Oc3ccc4c(c3)CCC4)c3ccccc3)C(=O)N2[C@H]1C(=O)O (stereo partly specified) returned GLS inh 7.9µM*.
CC(C)N=c1scc(-c2cccs2)n1/N=C/c1ccc(O)c(O)c1O was read as Pol kappa inh inconclusive, Pol iota inh inconclusive, POLB inh 2.2µM*, GLS inh -27%, Pol eta inh inconclusive and APEX1 inh -7%.
Screening Cc1ccc(-c2csc(/C(C#N)=C(\O)CCl)n2)cc1 returned Pol kappa inh -18%, Pol iota inh inconclusive, POLB inh inconclusive, GLS inh -7%, Pol eta inh 45µM* and APEX1 inh 1%.
`O=C(Cc1ccc(Cl)cc1)Nc1ccc2oc(-c3ccc(F)cc3)nc2c1` gave Pol kappa inh -3%, Pol iota inh -3%, POLB inh 16%, GLS inh 2% and Pol eta inh -6%.
NC(=O)c1csc(-c2ccncc2)n1 was read as Pol kappa inh -11%, Pol iota inh 0%, POLB inh -2%, GLS inh 4%, Pol eta inh -2% and APEX1 inh 1%.
Screening CC(C)(C)c1cc(=O)n(-c2ccccc2)[nH]1 returned Pol kappa inh -13%, Pol iota inh 7.1µM*, POLB inh inconclusive, GLS inh 4%, Pol eta inh inconclusive and APEX1 inh -9%.
Screening COc1ccc(-c2nc(CSc3nncn4c3cc3occc34)c(C)o2)cc1 returned Pol kappa inh inconclusive, Pol iota inh inconclusive, POLB inh 3.5µM*, GLS inh -1% and Pol eta inh -14%.
Screening CCOc1ccc(C(=O)Nc2cccc3cccnc23)cc1 returned Pol kappa inh 1%, Pol iota inh 111%, POLB inh inconclusive, GLS inh 4%, Pol eta inh 8% and APEX1 inh -3%.
`Oc1ccc(Nc2nc(-c3cccnc3)cs2)cc1` gave Pol kappa inh -4%, Pol iota inh 14%, POLB inh -9%, GLS inh 5µM*, Pol eta inh -10% and APEX1 inh -15%.
N#CC1(NC(=O)COC(=O)/C=C/c2ccc3ccccc3n2)CCCCC1 was read as Pol kappa inh inconclusive, Pol iota inh 45µM*, POLB inh 13µM*, GLS inh -17%, Pol eta inh inconclusive and APEX1 inh 1%.
CC(=O)Oc1ccc2c(c1)c(C(C)=O)c(C)n2C was read as Pol kappa inh -3%, Pol iota inh 12%, POLB inh 0.89µM*, GLS inh -5%, Pol eta inh -7% and APEX1 inh 17%.
Screening c1cn(C23CC4CC(CC(C4)C2)C3)cn1 returned Pol kappa inh -6%, Pol iota inh 9%, POLB inh 1%, GLS inh 6%, Pol eta inh -12% and APEX1 inh 1%.
